Measured values from the supplement of paper PMC6555819.

Key:
Experiment in all cases: PBM binding z-score (relative to random genomic background probes); higher = stronger binding; sequences stand for … in GC…GCGATTGACAGCGTAGAATGAAGG
[1] = test system: RARb homodimer (NR concentration 270 nM)
Summary of the method: (§1)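 Ligand-free nuclear receptor dimers were applied to custom Agilent 4×180K protein-binding microarrays whose double-stranded probes carried direct-repeat seeds, single-nucleotide variants, half-site ablations and random human genomic background sequences in 34-nt variable regions. Incubation lasted 1 h. Binding z-scores were computed against the random background probes from regression-normalized fluorescence.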

[2] = test system: RARg:RXRa (NR concentration 270 nM, RXRa partner concentration 90 nM)
Summary of the method: as §1

[3] = test system: RARg homodimer (NR concentration 270 nM)
Summary of the method: as §1

[4] = test system: RXRa DBDmut IVT, anti-RXR (DBD mutation: RXRa K156A/R161A, NR concentration 90 nM)
Summary of the method: as §1

[5] = test system: RXRa homodimer (NR concentration 180 nM)
Summary of the method: as §1

[6] = test system: THRa:RXRa (NR concentration 90 nM, RXRa partner concentration 90 nM)
Summary of the method: as §1

[7] = test system: THRa homodimer (NR concentration 90 nM)
Summary of the method: as §1

[8] = test system: VDR homodimer (NR concentration 270 nM)
Summary of the method: as §1

Sequence	PBM binding z-score [1]	PBM binding z-score [2]	PBM binding z-score [3]	PBM binding z-score [4]	PBM binding z-score [5]	PBM binding z-score [6]	PBM binding z-score [7]	PBM binding z-score [8]
TCTCGGAGGACACGAAGGGCAGAGCTTTCCAGAG	1.42	0.796	1.71	0.216	-0.0528	1.33	0.123	-0.0061
ATCTCTAGGTAAGAATCAGTTCAGTGAAGAACGC	0.542	0.529	0.6	0.634	0.2	0.888	0.68	1.52
CCTAGCAGGCCAATCTGGGTTACTCAAGGCTTGA	0.0666	-0.247	-0.0907	-0.131	-0.48	1.61	-0.596	-0.739
CATACTAGGTCACAGAGGTCAAAGTCCGTGCGTA	5.73	7.31	7.56	3.27	7.91	4.72	3.18	6.84
ACAGACAGGTTAGTGAAGGTAACTCAGCTGGACG	0.435	0.363	0.773	-0.188	0.511	2.2	-0.138	-0.0977
CCTACTAGGCCATCAGGTCATTGATATCAACGTT	3.07	2.45	2.56	1.43	1.71	3.32	3.28	2.51
TCTTGTAGATCAATAGTGGTTAAGAAAGTGCGCT	-0.161	-0.0273	-0.193	0.933	0.198	0.0334	-0.033	0.464
GGTACGAGGGCAAGTTGATAGCAGAGTTTGATGG	1.72	1.74	2.47	2.31	0.941	1.39	0.219	2.1
CAGCCTAGGTCAGGGCCAATATAGGAGGAACGTT	2.42	3.05	3.61	0.0153	1.69	2.07	0.573	0.171
ACAGACAGGTTATGAAGGTAACTCAGGCTATCAT	0.833	0.914	0.793	0.197	0.932	1.51	0.368	0.373
CGTCAAAGTTCAATGTAACGTAACAGAAAGCAGC	3.56	4.82	5.45	4.69	3.78	1.64	-0.0537	3.96
TAGCCAAGGTCATGGGCCAGTATACCACGCGAAC	4.04	6.18	6.1	1.93	6.11	3.89	2.68	2.65
TCTAGTAGATCAATAGAGGTTAAGAAAGTGCGCT	1.38	0.728	0.2	0.439	1.56	2.09	-0.79	0.312
TCGGCTAGGTCAGTTGGTCAGCTAACGAGCTGCC	2.79	2.88	3.91	0.368	0.942	1.14	-0.051	-0.233
CGTCAAAGTTGAAGGTAACGTAACAGAAAGCAGC	0.588	0.945	1.11	0.128	0.848	0.402	-0.078	-0.0561
CCTACTGGGCCATAAGGTCATTGATATCAACGTT	3.91	3.77	3.15	1.01	3.28	4.14	4.56	2.93
CCTACCGGGCCATCAGGTCATTGATATCAACGTT	2.68	2.12	2.18	-0.283	1.28	3.19	3.37	1.78

Sequence	PBM binding z-score [1]	PBM binding z-score [2]	PBM binding z-score [3]	PBM binding z-score [4]	PBM binding z-score [5]	PBM binding z-score [6]	PBM binding z-score [7]	PBM binding z-score [8]
CCGACCGGGGCAGAAAGGTTACCATACCATCCGG	2.41	2.1	1.87	-0.807	1.89	1.53	-0.148	0.0914
TAGCCTAGATCATTCAGGGGCCAGTATAGAAAGC	0.182	0.658	0.249	-0.277	0.341	0.0485	-0.624	-0.00416
AGTCAAAGTTCACTAGGGAACGTAAGATTCAGCT	3.65	4.75	5.65	4.23	3.67	2.05	-0.852	3.23
TCTTGGAGATCAAGCAGGTTAAGAAAGCCTGAGT	0.0966	0.06	-0.27	0.163	0.643	0.589	-0.604	0.0474
ATACCAAGGTGATCGTGAAGTCGTTGATACTAAC	0.398	0.416	0.171	0.398	0.357	1.01	0.796	0.18
CCTATTAGTTGACCATAAGGGCCACCGAAGCTCG	1.51	0.432	0.644	0.143	0.414	0.438	0.222	0.354
CCGAGTAGGTTATGGGGCATTCCGGCAACGGTGA	1	0.266	0.307	-0.402	0.465	0.0973	0.142	0.147
ATAGAAAGGTCGAGGTGAGTATAGAGAAAGGGAA	2.6	4.22	4.22	0.887	4.17	2.93	0.985	0.537
ACTATTAGCTGAGACGAGGGCAACCGATAGGTTG	1.27	0.452	0.667	0.345	0.587	0.992	0.251	0.999
TCAAGTTGGTCACGGAGGTCACACACGACGGGTA	4.54	4.9	4.56	1.53	4.68	3.72	2.55	3.44
AATACAGGGTCATTGTAGGCCAGAGTACGCACAG	3.31	5.16	4.36	4.12	6.15	4.59	0.994	3.75
TTACCAAGGTGAGCTGAGGTCGTGGATCCAACTC	1.97	1.47	0.791	-0.207	1.82	4.83	2.55	0.927
TAGCCTACGTCAGATCGGGCCAGTATACGCTATA	-0.763	-0.503	-0.517	-0.801	-0.569	0.901	-0.732	-0.727
TCTTGTAGATCAGAAGGTTAAGAAAGCTGGCCAA	1.17	0.818	0.198	0.89	1.31	0.538	-0.485	-0.118
TCTCGGAGGACACGAAGGTCAGAGGTTTCCAGAG	4.01	3.24	3.9	0.797	2.29	3.07	1.17	1.73
CGTCCAAGGTCAGCCGGTCAGTGAAAGCGACGTG	4.5	5.54	6.43	2.56	3.93	3.58	1.93	0.973
ATCGATAGGTCGACGAGGTGAGTATACACCGTTT	0.959	1.8	1.82	0.0347	1.67	2.59	0.488	0.231
